The supplement of paper PMC10849652
The full data set covers some 7,900 targets. This sample favours those with a hit. About 0.6% of all pairs of compound and target were hits.

How the values were obtained:
Assay in all cases: log2 fold change, soluble protein after heating vs DMSO (PISA); higher = thermal stabilisation; K562 cells, 10 uM, 30 min; active = over 0.2 and 3.5 SD of the protein, either way, in both replicates (recomputed)
[1] = compound: CC[C@@H]1C(=O)N(C)c2cnc(Nc3ccc(C(=O)NC4CCN(C)CC4)cc3OC)nc2N1C1CCCC1
Method in brief: (§1)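 K562 cells at 2×10^6 cells/mL were treated for 30 min with 10 μM compound, and aliquots were heated for 3 min over 48°C-58°C before pooling. Extraction used PBS with 0.5% NP-40 at 4°C, and soluble protein was the supernatant after 21,000xg for 90 min, measured by TMTpro 16plex LC-MS/MS with channel sums equalised. Thermal stability values, relative to control samples and from duplicates, are log2 fold changes.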

volasertib = compound: CC[C@@H]1C(=O)N(C)c2cnc(Nc3ccc(C(=O)N[C@H]4CC[C@H](N5CCN(CC6CC6)CC5)CC4)cc3OC)nc2N1C(C)C [volasertib]
Method in brief: as §1

[2] = compound: CC[C@H](C)N1C=C(C2=C(C=C(C=C21)C3=CN=C(C=C3)N4CCNCC4)C(=O)NCC5=C(C=C(NC5=O)C)C)C
Method in brief: as §1

epoxomicin = compound: CC[C@H](C)[C@@H](C(=O)N[C@@H]([C@@H](C)O)C(=O)N[C@@H](CC(C)C)C(=O)[C@]1(CO1)C)NC(=O)[C@H]([C@@H](C)CC)N(C)C(=O)C [epoxomicin]
Method in brief: as §1

[3] = compound: CCn1c(C(=O)N(C2CC2)C2CC2)cc2c3c(ncn3C)c(Nc3cc(C)n(C)n3)nc21
Method in brief: as §1

[4] = compound: CCn1cc(-c2ccnc3[nH]c(-c4cccc(CN(C)C)c4)cc23)c(-c2ccc(NC(=O)N(C)C)cc2)n1
Method in brief: as §1

[5] = compound: CN(C)CC(=O)Nc1ccc2[nH]c(=O)c3ccccc3c2c1
Method in brief: as §1

rosiglitazone = compound: CN(CCOC1=CC=C(C=C1)C[C@H]2C(=O)NC(=O)S2)C3=CC=CC=N3 (racemic) [rosiglitazone]
Method in brief: as §1

[6] = compound: CN1C2=C(C3=C1C(=O)N(N=C3)CC4=CC(=CC=C4)N)SC(=C2)S(=O)C
Method in brief: as §1

[7] = compound: CN1CCC(CNc2ccc3ncc(-c4cccc(OC(F)(F)F)c4)n3n2)CC1
Method in brief: as §1

saracatinib = compound: CN1CCN(CCOc2cc(OC3CCOCC3)c3c(Nc4c(Cl)ccc5c4OCO5)ncnc3c2)CC1 [saracatinib]
Method in brief: as §1

sotrastaurin = compound: CN1CCN(c2nc(C3=C(c4c[nH]c5ccccc45)C(=O)NC3=O)c3ccccc3n2)CC1 [sotrastaurin]
Method in brief: as §1

alvocidib = compound: CN1CC[C@H](c2c(O)cc(O)c3c(=O)cc(-c4ccccc4Cl)oc23)[C@H](O)C1 [alvocidib]
Method in brief: as §1

Tubastatin A = compound: CN1CCc2c(c3ccccc3n2Cc2ccc(C(=O)NO)cc2)C1 [Tubastatin A]
Method in brief: as §1

[8] = compound: CNC(=O)C1=CC=CC=C1NC2=NC(=NC=C2Cl)NC3=C(C=C(C=C3)N4CCOCC4)OC
Method in brief: as §1

defactinib = compound: CNC(=O)c1ccc(Nc2ncc(C(F)(F)F)c(NCc3nccnc3N(C)S(C)(=O)=O)n2)cc1 [defactinib]
Method in brief: as §1

rucaparib = compound: CNCc1ccc(-c2[nH]c3cc(F)cc4c3c2CCNC4=O)cc1 [rucaparib]
Method in brief: as §1

[9] = compound: CNc1nc(-c2ccc3c(N)n[nH]c3c2)cc(N2C[C@@H](C(=O)NC3CCCCC3)CC[C@H]2C)n1
Method in brief: as §1

encorafenib = compound: COC(=O)N[C@@H](C)CNc1nccc(-c2cn(C(C)C)nc2-c2cc(Cl)cc(NS(C)(=O)=O)c2F)n1 [encorafenib]
Method in brief: as §1

[10] = compound: COC(=O)[C@H](CCSC)NC(=O)C1=C(C=C(C=C1)NC[C@H](CS)N)C2=CC=CC=C2
Method in brief: as §1

Measured: log2 fold change

PDCD2L (UniProt Q9BRP1)
Chain of UniProt Q9BRP1 (Q9BRP1 whole entry, looked up): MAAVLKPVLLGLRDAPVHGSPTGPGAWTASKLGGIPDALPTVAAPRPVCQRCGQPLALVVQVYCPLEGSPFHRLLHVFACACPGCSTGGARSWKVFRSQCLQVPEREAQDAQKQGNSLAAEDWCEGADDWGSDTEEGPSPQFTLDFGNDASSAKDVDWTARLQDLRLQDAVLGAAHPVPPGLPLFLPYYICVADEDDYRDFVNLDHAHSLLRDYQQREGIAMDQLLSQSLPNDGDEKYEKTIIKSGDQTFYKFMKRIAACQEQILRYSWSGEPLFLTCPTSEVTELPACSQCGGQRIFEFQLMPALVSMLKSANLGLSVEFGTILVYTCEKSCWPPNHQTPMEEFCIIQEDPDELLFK
active: volasertib -0.435
inactive: [1] -0.201 | [2] 0.017 | epoxomicin 0.07 | [3] -0.107 | [4] -0.171 | [5] 0.038 | rosiglitazone 0.018 | [6] -0.038 | [7] -0.073 | saracatinib -0.072 | sotrastaurin -0.148 | alvocidib -0.077 | Tubastatin A 0.048 | [8] 0 | defactinib -0.068 | rucaparib 0.038 | [9] -0.031 | encorafenib 0.127 | [10] -0.007

PDLIM7 (UniProt Q9NR12)
Chain of UniProt Q9NR12 (Q9NR12 whole entry, looked up): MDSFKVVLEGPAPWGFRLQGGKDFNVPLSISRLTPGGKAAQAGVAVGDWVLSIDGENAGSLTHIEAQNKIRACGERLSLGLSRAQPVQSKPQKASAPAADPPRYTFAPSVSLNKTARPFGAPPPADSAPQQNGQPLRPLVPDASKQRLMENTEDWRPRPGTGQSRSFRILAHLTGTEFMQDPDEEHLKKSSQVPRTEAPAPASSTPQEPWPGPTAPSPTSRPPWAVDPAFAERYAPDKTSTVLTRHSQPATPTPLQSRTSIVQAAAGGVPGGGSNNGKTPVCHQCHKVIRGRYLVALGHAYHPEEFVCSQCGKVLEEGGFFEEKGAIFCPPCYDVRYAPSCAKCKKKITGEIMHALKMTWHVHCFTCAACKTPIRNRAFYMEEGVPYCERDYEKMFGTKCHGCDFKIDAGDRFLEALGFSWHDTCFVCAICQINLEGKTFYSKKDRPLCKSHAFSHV
active: volasertib -0.24
inactive: [1] -0.084 | [2] 0.012 | epoxomicin 0.013 | [3] -0.053 | [4] -0.064 | [5] 0.039 | rosiglitazone 0.039 | [6] 0.023 | [7] -0.021 | saracatinib 0.002 | sotrastaurin 0.016 | alvocidib -0.032 | Tubastatin A -0.022 | [8] -0.014 | defactinib -0.083 | rucaparib 0.002 | [9] -0.013 | encorafenib 0.021 | [10] -0.021

PIP4K2A (UniProt P48426)
Chain of UniProt P48426 (P48426 whole entry, looked up): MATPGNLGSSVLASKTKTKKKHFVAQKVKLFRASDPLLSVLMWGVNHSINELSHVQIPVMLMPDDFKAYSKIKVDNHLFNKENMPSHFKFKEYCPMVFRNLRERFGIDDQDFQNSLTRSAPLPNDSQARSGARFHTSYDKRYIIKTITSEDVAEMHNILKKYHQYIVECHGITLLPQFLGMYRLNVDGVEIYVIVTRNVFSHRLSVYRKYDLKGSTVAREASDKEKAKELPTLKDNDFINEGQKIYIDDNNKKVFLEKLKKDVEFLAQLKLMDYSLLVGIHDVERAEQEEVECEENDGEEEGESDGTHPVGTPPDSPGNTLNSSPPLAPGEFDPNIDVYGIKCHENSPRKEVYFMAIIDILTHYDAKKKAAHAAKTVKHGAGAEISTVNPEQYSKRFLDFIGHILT
active: [1] 0.602 | volasertib 0.768
inactive: [2] -0.055 | epoxomicin 0.018 | [3] -0.049 | [4] -0.052 | [5] -0.021 | rosiglitazone -0.009 | [6] 0.04 | [7] 0.114 | saracatinib 0.048 | sotrastaurin 0.011 | alvocidib 0.131 | Tubastatin A -0.001 | [8] 0.084 | defactinib 0.166 | rucaparib 0.013 | [9] -0.132 | encorafenib 0.1 | [10] -0.056

PLSCR1 (UniProt O15162)
Chain of UniProt O15162 (O15162 whole entry, looked up): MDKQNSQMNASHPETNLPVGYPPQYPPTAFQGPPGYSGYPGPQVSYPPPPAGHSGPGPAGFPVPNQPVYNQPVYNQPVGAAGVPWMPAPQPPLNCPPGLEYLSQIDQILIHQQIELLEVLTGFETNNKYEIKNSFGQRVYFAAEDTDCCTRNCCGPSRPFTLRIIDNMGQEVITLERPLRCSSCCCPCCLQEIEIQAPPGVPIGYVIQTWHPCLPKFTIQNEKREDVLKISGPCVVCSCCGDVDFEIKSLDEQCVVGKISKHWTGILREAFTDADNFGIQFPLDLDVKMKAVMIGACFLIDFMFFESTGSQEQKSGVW
inactive: [1] 0.025 | volasertib -0.1 | [2] -0.069 | epoxomicin -0.022 | [3] 0.013 | [4] 0.053 | [5] 0.037 | rosiglitazone -0.033 | [6] -0.02 | [7] 0.044 | saracatinib 0.052 | sotrastaurin 0.024 | alvocidib 0.003 | Tubastatin A 0.025 | [8] -0.058 | defactinib 0.006 | rucaparib -0.015 | [9] 0.082 | encorafenib -0.006 | [10] 0.006

PSMD9 (UniProt O00233)
Chain of UniProt O00233 (O00233 whole entry, looked up): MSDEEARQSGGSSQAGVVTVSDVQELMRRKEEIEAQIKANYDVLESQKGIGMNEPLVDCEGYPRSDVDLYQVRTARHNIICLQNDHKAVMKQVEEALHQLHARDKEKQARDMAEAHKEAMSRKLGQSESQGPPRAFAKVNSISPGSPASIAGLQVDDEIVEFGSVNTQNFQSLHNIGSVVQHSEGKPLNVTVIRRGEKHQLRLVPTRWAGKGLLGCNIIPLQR
inactive: [1] -0.011 | volasertib 0.086 | [2] 0.004 | epoxomicin -0.04 | [3] -0.009 | [4] -0.137 | [5] -0.01 | rosiglitazone 0.002 | [6] -0.034 | [7] 0.127 | saracatinib -0.022 | sotrastaurin 0.001 | alvocidib -0.012 | Tubastatin A 0.002 | [8] -0.016 | defactinib -0.034 | rucaparib -0.004 | [9] -0.031 | encorafenib -0.023 | [10] 0.005

PDCD6IP (UniProt Q8WUM4)
Chain of UniProt Q8WUM4 (Q8WUM4 whole entry, looked up): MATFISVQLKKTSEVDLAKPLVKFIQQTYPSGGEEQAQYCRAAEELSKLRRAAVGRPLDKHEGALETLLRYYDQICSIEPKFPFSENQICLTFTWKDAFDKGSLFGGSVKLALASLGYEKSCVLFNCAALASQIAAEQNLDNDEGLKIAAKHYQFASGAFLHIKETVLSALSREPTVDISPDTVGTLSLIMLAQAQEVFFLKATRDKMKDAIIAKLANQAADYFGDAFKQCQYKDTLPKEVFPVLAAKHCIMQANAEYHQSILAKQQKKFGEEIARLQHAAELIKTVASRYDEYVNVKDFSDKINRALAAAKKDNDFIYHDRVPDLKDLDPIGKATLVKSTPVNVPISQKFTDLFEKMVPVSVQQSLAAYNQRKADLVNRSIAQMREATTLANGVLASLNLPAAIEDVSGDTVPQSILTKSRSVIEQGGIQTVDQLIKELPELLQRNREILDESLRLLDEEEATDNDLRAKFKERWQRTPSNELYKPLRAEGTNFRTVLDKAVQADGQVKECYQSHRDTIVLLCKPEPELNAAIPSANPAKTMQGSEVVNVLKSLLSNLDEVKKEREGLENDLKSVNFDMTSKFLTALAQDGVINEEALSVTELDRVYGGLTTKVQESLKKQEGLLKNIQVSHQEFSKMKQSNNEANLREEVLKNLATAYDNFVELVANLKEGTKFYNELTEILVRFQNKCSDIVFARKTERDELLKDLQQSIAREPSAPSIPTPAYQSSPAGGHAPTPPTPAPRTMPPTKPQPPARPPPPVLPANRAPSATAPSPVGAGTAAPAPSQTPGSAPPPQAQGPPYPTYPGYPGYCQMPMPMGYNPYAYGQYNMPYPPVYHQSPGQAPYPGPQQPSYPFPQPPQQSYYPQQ
active: volasertib -0.694
inactive: [1] -0.219 | [2] 0.166 | epoxomicin 0.082 | [3] -0.097 | [4] -0.06 | [5] 0.116 | rosiglitazone 0.097 | [6] 0.043 | [7] -0.256 | saracatinib -0.11 | sotrastaurin -0.227 | alvocidib -0.132 | Tubastatin A 0.048 | [8] 0.034 | defactinib -0.141 | rucaparib 0.119 | [9] 0.055 | encorafenib 0.138 | [10] -0.048

PTGR2 (UniProt Q8N8N7)
Chain of UniProt Q8N8N7 (Q8N8N7 whole entry, looked up): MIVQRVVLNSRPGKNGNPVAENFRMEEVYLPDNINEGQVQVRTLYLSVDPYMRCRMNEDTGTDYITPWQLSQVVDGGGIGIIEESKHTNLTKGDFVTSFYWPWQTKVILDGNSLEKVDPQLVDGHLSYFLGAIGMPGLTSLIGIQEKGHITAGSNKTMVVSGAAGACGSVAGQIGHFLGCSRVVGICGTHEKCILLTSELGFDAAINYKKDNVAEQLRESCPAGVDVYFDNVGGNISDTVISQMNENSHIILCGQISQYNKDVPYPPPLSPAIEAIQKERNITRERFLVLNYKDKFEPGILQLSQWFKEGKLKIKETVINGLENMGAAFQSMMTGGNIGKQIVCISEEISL
inactive: [2] 0.154 | epoxomicin -0.006 | [3] 0.244 | [4] -0.117 | [5] 0.181 | rosiglitazone -0.009 | [6] 0.025 | [7] -0.278 | saracatinib 0.021 | sotrastaurin 0.009 | alvocidib 0.015 | Tubastatin A 0.046 | [8] -0.052 | defactinib -0.025 | rucaparib 0.007 | [9] 0.136 | encorafenib -0.107 | [10] -0.043
active: [1] 1.1 | volasertib 1.27

PRKCD (UniProt Q05655)
Chain of UniProt Q05655 (Q05655 whole entry, looked up): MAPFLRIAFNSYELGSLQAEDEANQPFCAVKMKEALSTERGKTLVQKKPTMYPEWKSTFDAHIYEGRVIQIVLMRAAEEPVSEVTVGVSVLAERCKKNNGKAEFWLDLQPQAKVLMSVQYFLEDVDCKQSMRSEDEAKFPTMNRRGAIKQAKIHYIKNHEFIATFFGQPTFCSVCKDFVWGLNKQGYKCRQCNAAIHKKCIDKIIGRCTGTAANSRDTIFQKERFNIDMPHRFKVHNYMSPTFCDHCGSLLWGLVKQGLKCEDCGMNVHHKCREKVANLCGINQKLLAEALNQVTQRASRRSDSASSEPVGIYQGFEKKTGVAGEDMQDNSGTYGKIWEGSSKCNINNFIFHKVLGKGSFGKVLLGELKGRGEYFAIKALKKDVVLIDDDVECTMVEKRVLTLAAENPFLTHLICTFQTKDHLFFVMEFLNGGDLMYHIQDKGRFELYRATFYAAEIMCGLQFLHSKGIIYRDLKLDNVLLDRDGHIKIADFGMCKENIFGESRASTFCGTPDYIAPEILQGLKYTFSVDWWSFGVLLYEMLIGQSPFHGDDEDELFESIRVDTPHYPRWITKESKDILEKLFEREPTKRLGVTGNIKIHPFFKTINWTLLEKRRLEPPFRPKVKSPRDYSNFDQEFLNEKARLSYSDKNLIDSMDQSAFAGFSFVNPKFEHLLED
active: sotrastaurin -0.256
inactive: [1] 0.036 | volasertib -0.073 | [2] 0.031 | epoxomicin -0.003 | [3] 0.005 | [4] -0.067 | [5] -0.009 | rosiglitazone 0.062 | [6] -0.05 | [7] -0.159 | saracatinib -0.026 | alvocidib -0.1 | Tubastatin A -0.007 | [8] 0.002 | defactinib -0.002 | rucaparib -0.031 | [9] -0.033 | encorafenib -0.029 | [10] -0.024

PMPCB (UniProt O75439)
Chain of UniProt O75439 (O75439 whole entry, looked up): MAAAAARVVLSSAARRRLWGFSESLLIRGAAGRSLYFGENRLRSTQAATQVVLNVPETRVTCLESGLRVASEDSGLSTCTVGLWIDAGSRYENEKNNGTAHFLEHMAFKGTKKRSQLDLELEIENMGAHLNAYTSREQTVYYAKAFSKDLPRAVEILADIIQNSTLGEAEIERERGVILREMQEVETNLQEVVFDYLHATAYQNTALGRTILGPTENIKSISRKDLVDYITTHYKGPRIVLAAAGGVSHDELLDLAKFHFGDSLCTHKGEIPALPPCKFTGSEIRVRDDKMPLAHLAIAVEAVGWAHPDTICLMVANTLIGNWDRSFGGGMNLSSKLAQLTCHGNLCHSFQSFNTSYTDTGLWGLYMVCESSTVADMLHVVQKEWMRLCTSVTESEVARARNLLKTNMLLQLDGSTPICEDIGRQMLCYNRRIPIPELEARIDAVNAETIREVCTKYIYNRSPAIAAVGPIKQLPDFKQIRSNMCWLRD
inactive: [1] 0.008 | volasertib 0.138 | [2] 0.038 | epoxomicin 0.022 | [3] -0.017 | [4] -0.125 | [5] 0.032 | rosiglitazone 0.002 | [6] -0.084 | [7] 0.098 | saracatinib 0.001 | sotrastaurin 0.051 | alvocidib -0.073 | Tubastatin A -0.068 | [8] 0.005 | defactinib -0.042 | rucaparib -0.033 | [9] -0.003 | encorafenib -0.022 | [10] -0.029

PHAX (UniProt Q9H814)
inactive: [1] -0.03 | volasertib -0.106 | [2] 0.027 | epoxomicin -0.041 | [3] 0.014 | [4] 0.111 | [5] 0.011 | rosiglitazone -0.007 | [6] -0.054 | [7] 0.042 | saracatinib 0.013 | sotrastaurin 0.001 | alvocidib -0.15 | Tubastatin A 0.003 | [8] -0.028 | defactinib -0.138 | rucaparib -0.031 | [9] -0.037 | encorafenib -0.034 | [10] 0.037

PSMD13 (UniProt Q9UNM6)
Chain of UniProt Q9UNM6 (Q9UNM6 whole entry, looked up): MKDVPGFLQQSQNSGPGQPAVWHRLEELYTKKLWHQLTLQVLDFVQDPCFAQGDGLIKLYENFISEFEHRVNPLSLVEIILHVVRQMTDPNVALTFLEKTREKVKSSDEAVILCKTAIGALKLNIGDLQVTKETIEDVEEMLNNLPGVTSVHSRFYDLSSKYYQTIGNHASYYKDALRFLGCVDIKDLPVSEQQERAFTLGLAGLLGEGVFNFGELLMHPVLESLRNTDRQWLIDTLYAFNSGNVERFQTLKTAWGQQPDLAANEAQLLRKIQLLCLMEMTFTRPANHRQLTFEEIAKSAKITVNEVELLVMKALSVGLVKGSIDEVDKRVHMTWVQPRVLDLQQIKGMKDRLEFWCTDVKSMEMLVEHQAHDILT
active: epoxomicin -0.288
inactive: [1] 0.075 | volasertib 0.217 | [2] 0.008 | [3] 0.012 | [4] 0.043 | [5] -0.01 | rosiglitazone 0.009 | [6] 0.02 | [7] 0.038 | saracatinib -0.073 | sotrastaurin 0 | alvocidib 0.061 | Tubastatin A 0.038 | [8] 0.027 | defactinib 0.068 | rucaparib 0.024 | [9] 0.043 | encorafenib 0.063 | [10] 0.003

POLR2K (UniProt P53803)
inactive: [1] -0.259 | volasertib -0.002 | [2] -0.05 | epoxomicin -0.032 | [3] 0.144 | [4] -0.049 | [5] 0.05 | rosiglitazone -0.059 | [6] -0.02 | [7] 0.05 | saracatinib -0.024 | sotrastaurin 0.032 | alvocidib 0.14 | Tubastatin A -0.031 | [8] -0.057 | defactinib 0.034 | rucaparib 0.039 | [9] -0.047 | encorafenib -0.174 | [10] -0.063

PTRHD1 (UniProt Q6GMV3)
Chain of UniProt Q6GMV3 (Q6GMV3 whole entry, looked up): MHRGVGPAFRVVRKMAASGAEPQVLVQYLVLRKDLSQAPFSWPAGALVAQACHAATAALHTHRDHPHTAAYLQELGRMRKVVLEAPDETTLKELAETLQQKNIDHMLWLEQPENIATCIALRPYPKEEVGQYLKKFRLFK
inactive: [1] 0.106 | volasertib 0.037 | [2] -0.028 | [3] 0.064 | [4] 0.086 | [5] -0.056 | rosiglitazone 0.048 | [6] 0.019 | [7] 0.078 | saracatinib -0.057 | sotrastaurin 0.061 | alvocidib -0.062 | Tubastatin A 0.052 | [8] 0.025 | defactinib 0 | rucaparib -0.015 | [9] -0.022 | encorafenib -0.064 | [10] 0.003
active: epoxomicin 0.415
